Measured values published in PubChem BioAssay (NCATS).
Inconclusive results are not listed. The source made the active and inactive calls. The call rests on the fitted dose curve; in most records, active means well fitted cell-killing curve with a large enough effect; inconclusive means small, poorly fitted or top-dose-only effect, or effect the other way; inactive means no such curve, though single readings can be large or run the other way.
Potency means the concentration at half of the fitted maximal effect.

Assay: Quantitative High-Throughput drug screen in 47 multiple myeloma cell lines against the NCATS MIPE library collection: KMS26_JCRB cell viability assay (AID 1918975); further: nearly all actives have a fitted effect of over 45% in size
Details: KMS26 myeloma cells viability, CellTiter-Glo ATP, 48 h; series mostly up to 45.8 µM; viability (% of DMSO): at the top concentration
Source text: PI: Beverly A. Mock Ph.D.
Laboratory of Cancer Biology and Genetics,
Center for Cancer Research, National Cancer Institute,
National Institute of Health, Bethesda, Maryland
Drug resistance and disease progression are common in multiple myeloma (MM) patients, underscoring the need for new therapeutic combinations. […] We hypothesized that effective combinations would reduce MYC expression and enhance p16 activity. […] These preclinical data identify potentially useful drug combinations for evaluation in drug-resistant MM and reveal potential mechanisms of combined drug sensitivity.
Described herein is the primary MIPE qHTS used to cherrypick compounds. Validated compounds were then further tested for potential synergistic activiy.
[1] Peat TJ, Gaikwad SM, Dubois W, Gyabaah-Kessie N, Zhang S, Gorjifard S, Phyo Z, Andres M, Hughitt VK, Simpson RM, Miller MA, Girvin AT, Taylor A, Williams D, D'Antonio N, Zhang Y, Rajagopalan A, Flietner E, Wilson K, Zhang X, Shinn P, Klumpp-Thomas C, McKnight C, Itkin Z, Chen L, Kazandijian D, Zhang J, Michalowski AM, Simmons JK, Keats J, Thomas CJ, Mock BA. Drug combinations identified by high-throughput screening promote cell cycle transition and upregulate Smad pathways in myeloma. Cancer Lett. 2023 Aug 1;568:216284. doi: 10.1016/j.canlet.2023.216284. Epub 2023 Jun 24. PMID: 37356470; PMCID: PMC10408729.
SEQUENCE No. (e.g., 1, 2, 3, etc.); […] (e.g., Cells, Incubation, Reagent, etc.); VALUE and DESCRIPTION.
1; Cells; 5 uL; white, solid bottom 1536-well Greiner assay plate.
2; Compounds; 23 nL; Kalypsis pin tool (Wako USA) equipped with a 1536-well pin head to transfer to the assay plates.
3; Incubation; 48 hours; 37C incubation.
4; Reagent;5uL; CellTiter Glo (Promega).
5; Detector; 425V; Luminescence; Viewlux PerkinElmer.
NOTES (numbers refer to Sequence numbers above)
1. The cell-based screening methods employed in this study were like those previously published. Briefly, the corresponding myeloma cell lines were screened in 1,536-well plates with 500 cells, 5-uL per well for inhibition of cell viability (assessed by measuring ATP levels with CellTiterGlo).
2. NCATS MIPE 4.0 library of approved and investigational drugs were added using the Kalypsis pin tool. Wells treated with DMSO only for 100% viability and media only wells for 0% viability were used as controls.
3. The assay plates were covered and incubated for 48 hours in a 37C, 5% CO2 incubator with controlled humidity.
4. After 48 hours, CellTilter-GloTM luminescent substrate mix (Promega) reagent was added to the assay plate and plates we incubated for 5 min at room temperature.
5. Signal was measured as median relative luminescence units on a ViewLux (PerkinElmer) multiplate reader.
[1] Heske CM, Davis MI, Baumgart JT, Wilson K, Gormally MV, Chen L, Zhang X, Ceribelli M, Duveau DY, Guha R, Ferrer M, Arnaldez FI, Ji J, Tran HL, Zhang Y, Mendoza A, Helman LJ, Thomas CJ. Matrix Screen Identifies Synergistic Combination of PARP Inhibitors and Nicotinamide Phosphoribosyltransferase (NAMPT) Inhibitors in Ewing Sarcoma. Clin Cancer Res. 2017 Dec 1;23(23):7301-7311. doi: 10.1158/1078-0432.CCR-17-1121. Epub 2017 Sep 12. PMID: 28899971; PMCID: PMC6636827.
In the case of `C1=CCOCc2cc(ccc2OCCN2CCCC2)Nc2nccc(n2)-c2cccc(c2)OCC1`, the Potency is reported as 4.18 µM (active). For `CCCCc1nc2cc(C=CC(=O)NO)ccc2n1CCN(CC)CC`, the Potency was 0.526 µM (active). With `C=C1C(=CC=C2CCC[C@]3(C)[C@@H]([C@H](C)C=C[C@H](C)C(C)C)CC[C@@H]23)C[C@@H](O)C[C@@H]1O` the Potency was 2.35 µM (active). In the case of `COc1cc2c(Nc3ccc(NC(=O)c4ccccc4)cc3)ncnc2cc1OCCCN1CCOCC1`, the Potency is reported as 37.2 µM (active). In the case of `CC[C@@H]1C(=O)N(C)c2cnc(Nc3ccc(C(=O)NC4CCN(C)CC4)cc3OC)nc2N1C1CCCC1`, the Potency is reported as 3.72 µM (active). With `Cc1ccc(NC(=O)C2(c3ccc4c(c3)OC(F)(F)O4)CC2)nc1-c1cccc(C(=O)O)c1` the Potency was 0.059 µM (active). For `COc1cccc2c(NCc3ccccc3)nc(-n3c(N)nc4ccccc43)nc12`, the Potency was 4.69 µM (active). For `NC(=O)Nc1cc(-c2cccc(F)c2)sc1C(=O)N[C@H]1CCCNC1`, the Potency was 11.8 µM (active). For `O=c1[nH]nc(Sc2ncc([N+](=O)[O-])s2)n1-c1ccc2c(c1)OCCO2`, the Potency was 1.48 µM (active). In the case of `COC(=O)C1=C(C)NC(C)=C(C(=O)OCCN2CCN(C(c3ccccc3)c3ccccc3)CC2)C1c1cccc([N+](=O)[O-])c1` (stereo not given), the “viability (% of DMSO)” value is reported as 158% (inactive). For `Cc1[nH]c2ccccc2c1CCNCc1ccc(C=CC(=O)NO)cc1`, the Potency was 0.0662 µM (active). In the case of `COc1cc2nccc(Oc3ccc(NC(=O)C4(C(=O)Nc5ccc(F)cc5)CC4)cc3)c2cc1OC`, the Potency is reported as 23.5 µM (active). For `CC1(C)CC(=O)c2c(C(F)(F)F)nn(-c3ccc(C(N)=O)c(NC4CCC(OC(=O)CN)CC4)c3)c2C1` (stereo not given), the Potency was 0.187 µM (active). In the case of `Cc1ccc2nc(NC(=O)CSc3nc4c(c(=O)n3-c3ccccc3)SCC4)sc2c1`, the Potency is reported as 23.5 µM (active). For `CC1=C(CO)C(=O)O[C@@H]([C@@H](C)[C@H]2CC[C@H]3[C@@H]4C[C@H]5O[C@]56[C@@H](O)C=CC(=O)[C@]6(C)[C@@H]4CC[C@]23C)C1`, the Potency was 0.235 µM (active). With `CN(C)CCCN=c1c2ccccc2n(C)c2[nH]c(=O)n(C)c(=O)c12` the Potency was 26.4 µM (active). In the case of `Cc1cc(N2CCOCC2)cc2[nH]c(-c3c(NC[C@@H](O)c4cccc(Cl)c4)cc[nH]c3=O)nc12`, the Potency is reported as 0.526 µM (active). With `CNC(=O)c1nn(C)c2c1C(C)(C)Cc1cnc(Nc3ccc(N4CCN(C)CC4)cc3)nc1-2` the Potency was 13.2 µM (active). In the case of `CC(C)c1ccccc1Cc1cc(C(=O)Nc2ccc(S(=O)(=O)c3ccccc3C(C)(C)C)cc2)c(O)c(O)c1O`, the Potency is reported as 9.35 µM (active). With `CC[C@@]1(O)C(=O)OCc2c1cc1n(c2=O)Cc2cc3cc(O)ccc3nc2-1` the Potency was 5.26 µM (active). With `COc1cccc2nc(-c3cccs3)nc(NN3C(=O)C=C(C)C3=O)c12` the Potency was 2.96 µM (active). In the case of `C=C1C(=CC=C2CCCC3(C)[C@@H]([C@H](C)C=CC=CC(O)(CC)CC)CC[C@@H]23)C[C@@H](O)C[C@@H]1O` (stereo not given in full), the Potency is reported as 23.5 µM (active). For `COc1cc2c(Oc3ccc4[nH]c(C)cc4c3F)ncnc2cc1OCCCN1CCCC1`, the Potency was 29.6 µM (active). In the case of `Nc1cc(C(F)(F)F)c(-c2cc(N3CCOCC3)nc(N3CCOCC3)n2)cn1`, the Potency is reported as 2.09 µM (active). In the case of `Clc1ccc2ncc(-c3cccc(NC4CNC4)n3)n2c1`, the Potency is reported as 23.5 µM (active). For `O=C(Nc1nc2cccc(-c3ccc(CN4CCS(=O)(=O)CC4)cc3)n2n1)C1CC1`, the Potency was 13.2 µM (active). In the case of `Cc1nc(Nc2n[nH]c3c2CN(C(=O)N[C@H](CN(C)C)c2ccccc2)C3(C)C)c2sccc2n1`, the Potency is reported as 2.96 µM (active). With `Cc1cc(Nc2nc(N[C@@H](C)c3ccc(F)cc3)c(C#N)cc2F)n[nH]1` the Potency was 8.33 µM (active). In the case of `CN1CCN(c2ccc3nc(-c4c(N)c5c(F)cccc5[nH]c4=O)[nH]c3c2)CC1`, the Potency is reported as 29.6 µM (active). For `Cc1c(CN2CCN(S(C)(=O)=O)CC2)sc2c(N3CCOCC3)nc(-c3cnc(N)nc3)nc12`, the Potency was 0.187 µM (active). For `Cc1nc2cnc3ccc(C#Cc4cccnc4)cc3c2n1-c1ccc(C(C)(C)C#N)cc1`, the Potency was 1.32 µM (active). In the case of `CCC[C@H](NC(=O)C(C#N)=Cc1cccc(Br)n1)c1ccccc1`, the Potency is reported as 1.48 µM (active). With `C=CC(=O)Nc1cc2c(Nc3ccc(F)c(Cl)c3)ncnc2cc1OCCCN1CCOCC1` the Potency was 5.26 µM (active). In the case of `C[C@@]12O[C@@H](C[C@]1(O)CO)n1c3ccccc3c3c4c(c5c6ccccc6n2c5c31)CNC4=O`, the Potency is reported as 5.9 µM (active). For `CC1(O)CC(c2nc(-c3ccc4ccc(-c5ccccc5)nc4c3)c3c(N)nccn23)C1` (stereo not given), the Potency was 0.833 µM (active). With `Clc1cccc(-c2nnnn2Cc2cccnc2)c1Cl` the “viability (% of DMSO)” value was 109% (inactive). In the case of `CN(C1CCc2c(c3ccccc3n2CC(=O)O)C1)S(=O)(=O)c1ccc(F)cc1` (stereo not given), the “viability (% of DMSO)” value is reported as 131% (inactive). In the case of `COC(=O)Nc1nc2ccc(C(=O)c3ccc(F)cc3)cc2[nH]1`, the Potency is reported as 5.26 µM (active). With `CC[C@@H]1C(=O)N(C)c2cnc(Nc3ccc(C(=O)NC4CCC(N5CCN(CC6CC6)CC5)CC4)cc3OC)nc2N1C(C)C` (stereo not given in full) the Potency was 5.26 µM (active). In the case of `COc1cc2c(Oc3ccc(-c4cnc(Nc5ccc(F)cc5)n(C)c4=O)cc3F)ccnc2cc1OCCCN1CCOCC1`, the Potency is reported as 18.7 µM (active).
